Only some compounds are listed: those with a hit (about 3.1% of all), similar ones and a draw of the others.
KKLEB tox = CF airway cell cytotoxicity counter-screen; KKLEB CF airway cells viability, ATPlite luminescence, overnight; hits give low values; cells stimulated with P. aeruginosa culture filtrate; activity change (cytotoxicity), % at 5 µM; 360,000 compounds, 0.36% hits;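 active means corrected activity change at or below -50% at 5 µM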
ABHD5-PLIN5 inh = ABHD5-PLIN5 protein interaction inhibition; Q00G26+Q8WTS1; inhibition, % at 4 µM; Split G. princeps luciferase complementation, luminescence, 4 h; 360,000 compounds, 0.78% hits;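 active means inhibition above the mean inhibition across every tested compound plus 3 SD, cut at about 22% in these data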;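 further: 0% = DMSO only wells and the 100% control is not disclosed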
MITF TRPM1 inh = reduces MITF-dependent TRPM1 promoter luciferase signal; AID 488899; inhibition, % at 12.5 µM; SK-MEL-5 TRPM1 promoter luciferase, 24 h; 330,000 compounds, 0.83% hits;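 active means mean inhibition across replicates of 60% or more, whatever share of single replicates reaches that level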
HIF-2a inh = HIF-2a inhibition. AID 624352. 360,000 compounds, 0.72% hits. inhibition, % at 18.8 µM. 786-0 RCC cells HIF-2a reporter, luciferase luminescence, overnight;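 active means inhibition of the luminescence signal of 40% or more relative to plate controls, in a single-dose primary screen at 18.75 µM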
Peg3 promoter = reduces Peg3 promoter-driven luciferase expression in HeLa; HeLa PEG-Prom luciferase reporter, luminescence, overnight; inhibition, % at 20 µM; 360,000 compounds, 1.7% hits;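 active means inhibition of at least 50% at 20 µM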
CF NFkB inh = inhibitors of cystic fibrosis induced NF-kB; KKLEB NF-kB-GFP reporter, PAF-induced, GFP fluorescence overnight; inhibition, % at 5 µM; 360,000 compounds, 0.86% hits; AID 588850;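 active means at least 50% inhibition at 5 µM, scaled per plate between neutral and stimulator controls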;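 further: PAF is a Pseudomonas aeruginosa culture filtrate used as stimulus; plate controls were PAF-stimulated DMSO wells for no effect and unstimulated DMSO wells for full effect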
CF NFkB inh conf = confirmation of cystic fibrosis induced NF-kB inhibitors; KKLEB CF airway cells, PAF-induced NF-kB-GFP fluorescence, overnight; 1,300 compounds, 64% hits; inhibition, % at 5 µM; shares compounds with CF NFkB inh; in the data active means inhibition above about 40%;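 further: stimulus PAF is a Pseudomonas aeruginosa filtrate and not platelet activating factor; plate controls were DMSO wells with stimulus for no effect and unstimulated DMSO wells for full effect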
* = called active by the depositor; nt = not tested or not shown.

SMILES	KKLEB tox	ABHD5-PLIN5 inh	MITF TRPM1 inh	HIF-2a inh	Peg3 promoter	CF NFkB inh	CF NFkB inh conf
COc1ccc(-c2csc3ncnc(NCCN4CCOCC4)c23)cc1	-17	1	1	33	30	56*	82*
C[C@H]1CCC[C@]2(C)C[C@H]3OC(=O)C(CN4CCCCCC4)[C@H]3C=C12 (stereo not given in full)	-22	21	78*	-5	6	74*	40
O=c1ccn([C@@H]2O[C@H](CNCc3c(OCc4ccccc4F)ccc4ccccc34)[C@@H](O)[C@H]2O)c(=O)[nH]1	-3	-2	nt	-2	2	6	nt
Cn1ccc2c(N3c4ccccc4CCc4ccccc43)cc3c(c21)C1CCC3O1 (stereo not given)	-17	-10	nt	7	-18	85*	15
O=C(C(=Cc1ccc(F)cc1)c1ccccc1)c1ccc(O)cc1	-1	-4	-2	-18	18	-19	nt
CCC(CO)Oc1cc(NCc2ccc(C(C)(C)C)cc2)c2ncn(C(C)C)c2c1 (stereo not given)	1	-5	1	20	19	51*	29
C/C(=N\Nc1cccc(C(=O)O)c1)c1ccc(Cl)s1	3	1	-72	-292	-213	1	nt
O=C(N/N=C/c1ccc(N2CCOCC2)o1)c1ccccc1[N+](=O)[O-]	8	22	5	12	-2	10	nt
CC(=O)c1c(C)[nH]c(C(=O)COC(=O)c2ccc(C)s2)c1C	26	7	-26	-28	-135	64*	7
CCOC(=O)c1c(CSc2ccccc2)n(C)c2cc(Br)c(OC)c(O)c12	-18	5	-10	-31	3	20	nt
CCOc1ccc(-c2cc(C(=O)NCc3cc(C(F)(F)F)cc(C(F)(F)F)c3)[nH]n2)c(C)c1	-11	6	nt	-5	7	17	nt
CCn1c(Oc2ccccc2F)nc2c1c(=O)n(C)c(=O)n2C	-4	-2	-18	21	-2	56*	83*
CC[C@H](CO)Nc1nc(Nc2cccc(Cl)c2)c2ncn(C(C)C)c2n1	-20	-7	32	-5	94*	68*	92*
COC(=O)c1ccccc1NC(=O)c1cccnc1	8	-3	7	4	-4	-27	nt
CCc1nc2c(OCC(=O)c3ccc(Cl)cc3Cl)cccn2c1N(C)C(=O)c1cccs1	-5	7	nt	-2	23	22	nt
Cc1ccc(NC(=O)CCc2ccc(C)o2)cc1	-4	-2	3	-44	-31	-3	nt
Clc1ccccc1-c1nnc2sc(CCc3ccccc3)nn12	10	-1	7	7	1	5	nt
COc1ccc(NC(=O)c2c(-c3c(Cl)cccc3Cl)noc2C)c(OC)c1	1	-2	11	10	6	-18	nt
O=C(Nc1ccc(OCC(=O)N2CCOCC2)cc1)c1cncc(Br)c1	-16	-1	-6	3	-4	57*	48*
Cc1ccc(CNc2ncnc3ccc(-c4ccoc4C)cc23)o1	-5	11	nt	15	18	74*	97*
COc1cc(/C=C/C(=O)N2C(=O)c3cccc(N)c3C2=O)cc(OC)c1OC	-5	3	21	10	65*	64*	-5
Cc1noc(C)c1C(=O)OCC(=O)Nc1ccc(N2CCOCC2)cc1	-3	4	-1	-2	-13	-2	nt
COC(=O)C1C2CC3c4[nH]c5cc(OC)ccc5c4CCN3CC2CC(OC(=O)CC(C)=O)C1OC (stereo not given)	-2	7	1	5	-18	-9	nt
C=Cc1ccc(CC2(C)C(=O)Nc3ccc(-c4cccnc4)cc32)cc1 (stereo not given)	-25	-6	nt	20	32	74*	87*
CCOC(=O)c1cccc(NC(=O)/C=C/c2cccc([N+](=O)[O-])c2)c1	-8	4	-16	-59	-16	-7	nt
SMILES	KKLEB tox	ABHD5-PLIN5 inh	MITF TRPM1 inh	HIF-2a inh	Peg3 promoter	CF NFkB inh	CF NFkB inh conf
COc1cccc(NC(=O)Nc2nnc(CC(=O)NCc3ccccc3)s2)c1	-2	1	-11	12	8	61*	80*
COCC(C)n1c(C)cc(C(=O)COC(=O)/C=C/c2cccc(F)c2)c1C (stereo not given)	-10	2	2	17	9	-9	nt
CCOC(=O)CCc1c(C)nc2ncnn2c1C	9	-1	2	6	0	-5	nt
Nc1nc(/C=C/c2cccnc2)nc(-c2ccccc2O)n1	-11	8	6	-48	26	91*	75*
COc1ccc(-c2cc3nc(C)c(CCC(=O)N4CCN(c5ccccn5)CC4)c(C)n3n2)c(OC)c1	-9	5	2	5	22	8	nt
CC1(C)CC(=O)C(C2C3=C(CC(C)(C)CC3=O)Oc3c(Br)cc(Br)cc32)=C(O)C1 (stereo not given)	-6	0	1	-4	39	56*	57*
N#Cc1c(N)n(-c2ccc(N)cc2)c2nc3ccccc3nc12	-17	4	-5	20	12	10	nt
CC(=O)Nc1ccc(Oc2cc(NC(C)=O)cc([N+](=O)[O-])c2)cc1	0	6	-1	17	16	13	nt
COc1ccc(-c2nc(NC(=O)c3ccc(OCC(=O)Nc4ccc(F)cc4)c(OC)c3)sc2C)cc1	-45	-14	32	8	18	54*	72*
Cc1ccc(/C=C(\NC(=O)c2ccccc2)C(=O)NC2CCN(Cc3ccccc3)CC2)o1	18	3	7	-1	-4	-10	nt
Cc1[nH]c2ccccc2c1/C=N/n1cnnc1	-7	-2	7	2	-3	9	nt
O=C(NCCN1CCN(c2ccccc2)CC1)c1cccc(Br)c1	-14	3	-6	4	4	52*	53*
Cc1nnc(SCC(=O)N2CCC(c3noc4ccc(F)cc34)CC2)s1	-14	3	3	2	2	64*	90*
CCC(=O)N1CCCC(C)(C(=O)NS(=O)(=O)c2ccccc2Cl)C1 (stereo not given)	-2	7	nt	13	2	14	nt
Clc1cccc(Nc2nc(-c3ccncc3)nc3ccccc23)c1	-42	-5	5	8	83*	64*	-40
CNc1cncc(-c2ccc(OC)c(OC)c2)n1	-10	6	nt	9	8	56*	39
O=C(NNc1ccccc1Br)C(O)(c1cccc(C(F)(F)F)c1)c1cccc(C(F)(F)F)c1	-47	-13	19	24	54*	57*	83*

Compound activity deposited in PubChem BioAssay by several laboratories.
